Laboratory results: publication PMC5540273 (PLoS ONE, 2017)
“And” between values parts separate entries of the source, which are not always exact repeats. Equal values may be shown once. Read-outs that look alike come from different tables or passages of the source.

Tests used:
[1] = tested on: CHEK2; settings: concentration: 1 μM, replicates: in singlicate; n = 1
[2] = tested on: CIT; settings: n = 1
[3] = tested on: CLK1; settings: n = 1
[4] = tested on: CLK2; settings: concentration: 1 μM, replicates: in singlicate; n = 1
[5] = tested on: CLK3; settings: n = 1
[6] = tested on: CLK4; settings: n = 1
[7] = tested on: CSF1R-autoinhibited; settings: concentration: 1 μM, replicates: in singlicate; n = 1
[8] = tested on: CSF1R; settings: n = 1
[9] = tested on: CSK; settings: n = 1
[10] = tested on: CSNK1A1L; settings: n = 1
[11] = concentration: 1 μM, replicates: in singlicate
[12] = concentration: 1 μM,replicates: in singlicate, 1 µM
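Note: KINOMEscan kinase panel screen.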

| Compound | %Inh [1] [%] | %Inh [2, 11] [%] | %Inh [3, 11] [%] | %Inh [4] [%] | %Inh [5, 11] [%] | %Inh [6, 11] [%] | %Inh [7] [%] | %Inh [8, 11] [%] | %Inh [9, 11] [%] | %Inh [10, 11] [%] | %Inh [2, 12] | %Inh [3, 12] | %Inh [5, 12] | %Inh [6, 12] | %Inh [8, 12] | %Inh [9, 12] | %Inh [10, 12] |
| --- | --- | --- | --- | --- | --- | --- | --- | --- | --- | --- | --- | --- | --- | --- | --- | --- | --- |
| Cn1ccc2ncnc(Oc3ccc(NC(=O)Nc4ccccc4)cc3)c21 | 14 | 22 | 1 | 0 | 0 | 14 | 10 | 95.1 | 0 | 3 | – | – | – | – | – | – | – |
| Cc1ccc(C(=O)Nc2ccc(Nc3ccnc4cc(-c5ccccn5)ccc34)cc2O)cc1.Cl [GW440146] | 4 | 2 | 13 | 1 | 0 | 23 | 0 | 35 | 34 | 0 | – | – | – | – | – | – | – |
| Cl.NC(=O)c1cccc(Nc2nccc(Nc3ccc(Oc4cccc(Cl)c4)c(Cl)c3)n2)c1 [GW659008] | 0 | 19 | 13 | 0 | 10 | 17 | 22 | 14 | 17 | 16 | – | – | – | – | – | – | – |
| Clc1cc(Cl)cc(Nc2ccnc(Nc3cc(Cl)cc(Cl)c3)n2)c1 [GSK175726] | 0 | 22 | 17 | 36 | 22 | 38 | 0 | 3 | 0 | 0 | – | – | – | – | – | – | – |
| COc1ccc(Nc2nccc(-c3cccc(NC(=O)c4cc5cc(F)ccc5[nH]4)c3)n2)cc1 [GSK1229782] | 37 | 44 | 33 | 0 | 12 | 28 | 57 | 10 | 0 | 20 | – | – | – | – | – | – | – |
| O=c1cc(N2CCOCC2)nc2n(Cc3cccc(Cl)c3Cl)ccn12 [GSK2286295] | 0 | 5 | 64 | 14 | 13 | 51 | 0 | 25 | 0 | 6 | – | – | – | – | – | – | – |
| O=C(Nc1n[nH]c2nc(-c3nccs3)c(Br)cc12)C1CC1 [SB-742251] | 0 | 3 | 1 | 0 | 11 | 0 | 17 | 0 | 0 | 19 | – | – | – | – | – | – | – |
| Cc1cccc(-c2cc(Nc3ccncc3)c3ccccc3n2)n1 [GSK223675] | 0 | 23 | 22 | 0 | 10 | 5 | 0 | 8 | 0 | 0 | – | – | – | – | – | – | – |
| Cc1cccc(-c2nc(Nc3ccncc3)c3ccccc3n2)n1 [GW855857] | 0 | 91.1 | 10 | 8 | 31 | 0 | 0 | 0 | 4 | 10 | – | – | – | – | – | – | – |
| CSc1nn2c(=O)cc(N3CCOCC3)nc2n1Cc1cccc(C(F)(F)F)c1C [GSK2363608] | 0 | – | – | 0 | – | – | 0 | – | – | – | 23% and 2% | 43% and 31% | 0% and 6% | 17% and 0% | 23% and 9% | 11% and 0% | 8% and 7% |
| Nc1ncnc2[nH]c(-c3ccccc3)nc12 [AH5015] | 0 | 9 | 67 | 57 | 0 | 71 | 7 | 13 | 0 | 1 | – | – | – | – | – | – | – |
| Cc1cc(NCC(c2ccccc2)c2ccccc2)nc(NCc2ccc(C(F)(F)F)cc2)n1 [GW497681] | 18 | 30 | 15 | 0 | 37 | 15 | 30 | 6 | 0 | 2 | – | – | – | – | – | – | – |
| COc1cc2ncn(-c3cc(OCC4CCCO4)c(C(N)=O)s3)c2cc1OC (stereo not drawn) [GSK204607] | 20 | 12 | 22 | 0 | 10 | 18 | 3 | 5 | 0 | 0 | – | – | – | – | – | – | – |
| COc1cccc(-c2cc(-c3c[nH]nc3-c3ccccn3)ccn2)c1 [GW680338] | 18 | 7 | 22 | 22 | 0 | 28 | 51 | 0 | 0 | 8 | – | – | – | – | – | – | – |
| Cc1cccc(-c2nc(C)cc(Nc3ccncc3)n2)n1 [GSK257997] | 0 | 23 | 13 | 9 | 15 | 9 | 0 | 0 | 0 | 7 | – | – | – | – | – | – | – |
| COc1ccccc1-c1ccc2c(NC(=O)C3CC3)n[nH]c2n1 [SB-711239] | 19 | 22 | 3 | 0 | 0 | 33 | 30 | 0 | 62 | 6 | – | – | – | – | – | – | – |
| Cc1cccc(-c2nc(-c3ccc(S(C)(=O)=O)cc3)sc2-c2ccnc(NCCc3ccccc3)c2)c1 | 0 | 0 | 8 | 2 | 12 | 1 | 1 | 72 | 2 | 0 | – | – | – | – | – | – | – |
| Cl.c1ccc(-c2n[nH]cc2-c2ccnc(-c3ccc(CN4CCOCC4)cc3)c2)nc1 [GW776245] | 0 | 10 | 0 | 10 | 0 | 0 | 0 | 0 | 10 | 1 | – | – | – | – | – | – | – |
